Bioassay records deposited in PubChem by several laboratories.
Mtb FBA inh: Mtb FBA enzyme inhibitors, primary screen, biochemical, fluorescence, strain H37Rv | purified M. tuberculosis FBA, fluorescence read-out | inhibition, % at 1 µM | 360,000 tested, 2.3% active | AID 588726, 2011; in the data active = inhibition above about 27%;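 note: 0% = vehicle and 100% = reference inhibitor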
Target sequence (P9WQA3 whole entry, looked up): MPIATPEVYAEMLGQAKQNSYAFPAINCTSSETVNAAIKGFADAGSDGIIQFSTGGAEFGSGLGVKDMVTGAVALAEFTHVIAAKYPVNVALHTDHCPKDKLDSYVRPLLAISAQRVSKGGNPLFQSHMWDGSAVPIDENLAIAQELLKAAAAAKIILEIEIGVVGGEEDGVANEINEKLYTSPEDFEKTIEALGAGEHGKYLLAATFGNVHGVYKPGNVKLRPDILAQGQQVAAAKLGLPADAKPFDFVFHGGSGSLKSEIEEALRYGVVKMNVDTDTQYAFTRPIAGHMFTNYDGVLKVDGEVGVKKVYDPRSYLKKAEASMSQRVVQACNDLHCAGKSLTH
BH1578 lux ind: inducers of Vibrio cholerae quorum light production without autoinducers, primary screen, BH1578 luxS cqsA deficient, single point | V. cholerae BH1578 lux reporter, luminescence, 6 h | 350,000 tested, 0.16% active | activation, % at 18.7 µM; in the data active = activation mostly above about 9.7%, no sharp cut-off
Mtb BioA inh: M. tuberculosis BioA enzyme inhibitors, primary screen, biochemical, plate reader, single point, HTS. 7,8-diaminopelargonic acid synthase BioA (Mycobacterium tuberculosis). purified M. tuberculosis BioA enzyme. inhibition, % at 9.99 µM. 360,000 tested, 0.096% active. AID 602481, 2012; in the data active = inhibition above about 40%
GDH-TPI counter: GDH-TPI coupling enzyme inhibitors, primary screen, artefact control for M. tuberculosis FBA inhibitor project, biochemical, absorbance, full deck; GDH-TPI coupled enzyme counterscreen, NADH absorbance; inhibition, % at 4.8 µM; 360,000 tested, 1.2% active; in the data active = inhibition above about 30%;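 note: 0% = DMSO wells and 100% = wells lacking the enzyme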
The depositor's hits bear a star; i = inactive; · = no result shown; + = active, no number. Only some compounds are listed: those with a hit (about 3% of all), similar ones and a draw of the others.

SMILES	Mtb FBA inh	BH1578 lux ind	Mtb BioA inh	GDH-TPI counter
C[C@@H]1CN([C@H](C)CO)C(=O)c2cc(NC(=O)c3ccccc3)ccc2O[C@@H](C)CCCCO[C@@H]1CN(C)C(=O)Cc1ccccc1	·	·	-5	·
CNC(=O)N(O)C1N(/N=C/c2ccc(SC)cc2)C(=S)SC1(C)C (configuration not stated)	0	i	-1	36*
CC(C)Cc1ccc(CN2CCCC(NC(=O)c3cnc4ccccn4c3=O)C2)cc1 (configuration not stated)	19	0	2	7
O=C(N/N=C/c1cccc(Oc2ccccc2)c1)c1ccncc1	-2	i	·	10
CCc1c(C)c2ccc(OCC(=O)OC(C)C)c(C)c2oc1=O	11	i	-2	4
CCOC(=O)C1CCN(c2nc(N)c3c(N)nc(SCC(=O)O)cc3c2C#N)CC1	25	-1	1	8
COc1cc(Cn2c3ccc(NC(=O)NCCc4ccccc4)cc3c(=O)n2C)ccc1F	145*	i	1	2
O=C(N/N=C/c1cc(Br)cs1)c1ccccc1[N+](=O)[O-]	-1	0	4	9
COc1ccccc1N1CCN(C(=O)CSc2ncccc2-c2nc3ccccc3[nH]2)CC1	27*	-2	0	6
CCn1cc(/C=C(\NC(=O)c2cc(OC)c(OC)c(OC)c2)C(=O)N2CCOCC2)c2ccccc21	0	i	0	31*
CCCN1C(=O)c2ccccc2NC1c1ccc(O)c(OCC)c1 (configuration not stated)	45*	i	·	6
CO[C@@H]1CN(C)C(=O)c2ccc(NC(=O)Nc3cc(F)ccc3F)cc2OC[C@@H](C)N(C(=O)c2ccccn2)C[C@H]1C	·	·	0	·
Cc1noc(C)c1NC(=O)Nc1cccc2c1O[C@@H](CN(C)C)[C@H](C)CN([C@H](C)CO)C2=O	·	·	-1	·
CO[C@@H]1CN(C)C(=O)c2cc(NS(=O)(=O)c3ccc(Cl)cc3)ccc2OC[C@@H](C)N(C)C[C@@H]1C	·	·	-1	·
C[C@H]1CN([C@@H](C)CO)C(=O)c2cc(C#CC3CC3)cnc2O[C@H]1CN(C)S(=O)(=O)c1cccc(F)c1	·	·	0	·
N#Cc1c(NC(=O)c2cc(C3CC3)on2)sc2c1CCC2	1	i	-1	34*
COCC(=O)Nc1ccc2c(c1)C(=O)N(C)C[C@H](OC)[C@H](C)CN(C(=O)Cc1ccccn1)[C@@H](C)CO2	·	·	1	·
c1ccc(-c2nn(-c3ccccc3)[n+](-c3ccccc3)n2)cc1	-3	·	·	0
O=C(Nc1ccc2nc(-c3ccccc3)oc2c1)c1ccco1	3	i	-4	54*
Cc1nn(C)c(C)c1/C=C(\C#N)S(=O)(=O)c1ccc(F)cc1	2	i	-1	33*
Cc1ccc(-c2cc(C(=O)NCC3CCCO3)c3ccccc3n2)cc1C (configuration not stated)	-1	i	·	6
Cn1cccc1/C=N/n1c(-c2ccccc2)n[nH]c1=S	-4	i	-5	33*
C=CCNC(=S)Nc1sc2c(c1C(=O)OCC)CC(C(C)C)OC2 (configuration not stated)	1	i	-3	32*
CNC(=S)N(CCc1ccccc1)Cc1cc2cc(OC)c(OC)cc2[nH]c1=O	12	0	2	24
C=CCn1c(-c2ccccc2)nc(=S)c2c1CC(C)(C)OC2	-2	-1	0	35*
SMILES	Mtb FBA inh	BH1578 lux ind	Mtb BioA inh	GDH-TPI counter
Nc1ccc(C(=O)N/N=C\C=C\c2ccc([N+](=O)[O-])cc2)cc1	-3	0	·	47*
O=C(Nc1ccccc1)Nc1nnc(/C=C/c2ccccc2Cl)s1	4	i	-1	3
Cc1c(CCC(=O)O)c(=O)oc2cc(OCc3ccccc3F)ccc12	121*	-1	0	18
Cc1ccc(N=c2oc3cc(O)ccc3cc2C(N)=O)cc1	+	i	1	8
CN(C)CCCNC(=O)C[C@@H]1CC[C@@H]2[C@H](COc3ccc(NS(C)(=O)=O)cc3C(=O)N2C)O1	·	·	0	·
O=C(NC1CC1)c1ccc(-c2ccc3nccn3c2)cc1	7	0	8	8
C[C@@H]1CCCCO[C@@H](CN(C)C(=O)Nc2cccc3ccccc23)[C@H](C)CN([C@@H](C)CO)C(=O)c2cc(NS(C)(=O)=O)ccc2O1	·	·	0	·
COc1cc(Cn2c3ccc(NC(=O)CCc4ccccc4)cc3c(=O)n2C)ccc1F	157*	i	2	13
CCCn1c(N/N=C\C=C\c2ccccc2)nc2c1c(=O)[nH]c(=O)n2C	-4	i	·	31*
Cc1c(N=C2NN=C(c3ccc(Cl)cc3)CS2)c(=O)n(-c2ccccc2)n1C	5	0	3	5
NNc1nc(-c2ccccc2)c2ccccc2n1	0	0	·	13
CCN(CC)CCNC(=O)c1cn(CC)c2cc(N3CCN(C(=O)c4ccco4)CC3)c(F)cc2c1=O	22	-1	·	4
CC(/C=N/NC(=O)c1nnn(-c2nonc2N)c1C(C)C)=C\c1ccco1	5	i	0	37*
O=c1oc2c(CN3CCCCC3)c(O)ccc2cc1-c1nc2ccccc2[nH]1	2	0	-11	-4
COc1ccc(/C=N/NC(=O)c2cc(-c3ccc(C)cc3C)nc3ccccc23)cc1COC(C)=O	5	0	-4	35*
O=C(N/N=C/c1c[nH]c2ccccc12)c1sc2ccccc2c1Cl	4	2	·	15
Cc1cc(C(=O)N/N=C/c2ccc([N+](=O)[O-])o2)c(C)o1	1	0	·	41*
Cc1cc(NC(=O)COC(=O)c2ccccc2NCCO)no1	127*	i	-1	21
COc1ccc(OCC(=O)N2CCN(C(=O)COc3ccc(Br)cc3)CC2)cc1	3	·	1	-7
COc1ccc2c(c1)C[C@]1(C)c3ccccc3C(=O)N(Cc3ccccc3)[C@H]21	-1	-1	0	2
COc1ccccc1/C=C/C(=O)NCC(=O)N=Nc1c(O)[nH]c2ccccc12	4	0	0	36*
O=C(COc1ccc2c3c(c(=O)oc2c1)CCC3)NCCCN1CCCC1=O	17	i	2	16
Cc1cccc(NC(=O)CCc2nc3sc4c(c3c(=O)[nH]2)CCCC4)c1	2	0	·	19
N#C/C(=C/c1cccs1)c1ccccn1	-2	0	·	33*
C[C@@H]1CN([C@@H](C)CO)C(=O)c2cc(NC(=O)Cn3cnnn3)ccc2O[C@@H]1CN(C)C(=O)Nc1ccc(C(F)(F)F)cc1	·	·	3	·
CCCCn1nc2cc(C(=O)NCc3ccc(OC(F)(F)F)cc3)ccc2c1OC	29*	i	-1	5
CCN(CC)Cc1c(O)c(Cl)cc2c(C)c(C)c(=O)oc12	·	0	0	25
CC(=O)COc1ccc2c(C)c(C)c(=O)oc2c1	131*	i	0	12
C/C(=N\NC(=O)c1ccc2c(c1)OCO2)c1ccc(O)cc1	-1	0	·	33*
